# Results filed as inconclusive are left out. Where a call stands in place of a potency, no number is given. Active and inactive are the calls of the source. Calls follow the shape of the dose curve; as a rule, active = well fitted inhibition curve with a large enough effect; inconclusive = small, poorly fitted or top-dose-only effect; inactive = flat fitted curve, though single readings scatter.
# Target: Luciferin 4-monooxygenase (Photinus pyralis) (UniProt P08659)
# Assay: qHTS Assay for Inhibitors of Firefly Luciferase from the GSK Published Protein Kinase Inhibitor Set
# Conditions: purified firefly luciferase, luminescence inhibition; series mostly up to 57.5 µM
# Method in brief: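 Purified P. pyralis luciferase, 10nM, with 10uM D-luciferin and 10uM ATP in 50mM Tris acetate pH 7.5, 10mM Mg acetate, 0.01% Tween-20, 0.05% BSA. Titration ~60uM to 300pM; luminescence read after about 5 min.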
# Potency is read from the fitted curve at half-maximal effect.
# Chain of Luciferin 4-monooxygenase (Photinus pyralis) (P08659 whole entry, looked up): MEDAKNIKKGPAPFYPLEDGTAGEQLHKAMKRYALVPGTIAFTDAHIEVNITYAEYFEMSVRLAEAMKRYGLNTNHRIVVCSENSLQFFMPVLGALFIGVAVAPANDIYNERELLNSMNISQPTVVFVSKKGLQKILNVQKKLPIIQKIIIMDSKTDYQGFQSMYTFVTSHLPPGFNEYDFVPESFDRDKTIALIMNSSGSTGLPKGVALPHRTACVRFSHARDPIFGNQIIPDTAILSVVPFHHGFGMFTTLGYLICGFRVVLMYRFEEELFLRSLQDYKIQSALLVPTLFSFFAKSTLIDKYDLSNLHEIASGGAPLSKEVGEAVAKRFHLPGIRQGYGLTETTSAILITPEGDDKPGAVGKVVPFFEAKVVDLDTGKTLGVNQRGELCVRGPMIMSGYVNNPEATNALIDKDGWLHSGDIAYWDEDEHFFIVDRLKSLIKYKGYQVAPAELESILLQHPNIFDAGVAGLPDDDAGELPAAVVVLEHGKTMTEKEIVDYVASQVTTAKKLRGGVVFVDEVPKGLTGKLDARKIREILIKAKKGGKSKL
row,SMILES,Potency
1,N#Cc1c(NC(=O)CN2CCOCC2)sc2c1CCCC2,inactive
2,CNC(=O)c1cc(-c2ccc(F)cc2)cc(-c2ccc(S(=O)(=O)N3CCCC3)cc2)c1N,inactive
3,NS(=O)(=O)c1ccc(N=Nc2c(O)[nH]c3ccc(-c4cnco4)cc23)cc1,inactive
4,C#Cc1cccc(Nc2ncnc3ccc(OCCCCNCCS(C)(=O)=O)cc23)c1,inactive
5,NS(=O)(=O)c1cccc(Nc2cc(-c3ccc(F)cc3)[nH]n2)c1,11.6 µM (active)
6,N#Cc1c(NC(=O)c2ccccc2F)sc2c1CCCC2,0.819 µM (active)
7,CCS(=O)(=O)c1ccc(OC)c(Nc2ncc(-c3cccc(OC)c3)o2)c1,inactive
8,COc1cc2c(cc1Nc1nc(Nc3ccsc3C(N)=O)c3cc[nH]c3n1)N(C(=O)CN(C)C)CCC2(C)C,inactive
9,O=C1Nc2ccc(C(=O)c3ccco3)cc2/C1=C/c1cc(Cl)c(O)c(Cl)c1,18.3 µM (active)
10,COc1cc2c(cc1Nc1nc(Nc3cccc(F)c3C(N)=O)c3cc[nH]c3n1)N(C(=O)CN1CCN(C(C)C)CC1)CC2,inactive
11,CCNC(=O)OC1CNC(C#Cc2cc3ncnc(Nc4ccc(OCc5cccc(F)c5)c(Cl)c4)c3s2)C1 (stereo not drawn),inactive
12,Nc1nc(-c2cccc(Cl)c2)c(-c2ccc3ncccc3n2)s1,inactive
13,COc1cc2ncn(-c3cc(OCc4ccccc4C(F)(F)F)c(C(C)=O)s3)c2cc1OC,inactive
14,CCn1c(-c2nonc2N)nc2c(C#CC(C)(C)O)nc(OCCNC)cc21,inactive
15,CCN(CC)Cc1ccc(Nc2nccc(-c3cnn4ncccc34)n2)cc1,inactive
16,COC(=O)c1cncc(C=Cc2c(C)cc(O)cc2C)c1,inactive
17,COc1ccc(-c2oc3ncnc(N)c3c2-c2ccc(NC(=O)Nc3cc(C(F)(F)F)ccc3F)cc2)cc1,inactive

row,SMILES,Potency
1,Nc1ncnc2occ(-c3ccc(NC(=O)Nc4cc(C(F)(F)F)ccc4F)cc3)c12,inactive
2,O=C1NC(=O)C(c2cccc(Cl)c2)=C1Nc1ccc(O)c(Cl)c1,inactive
3,COc1ccc(-c2nn3ncccc3c2-c2ccnc(Nc3cccc(C(F)(F)F)c3)n2)cc1,inactive
4,CCCNc1cccc(-n2ncc3c(NN=Cc4ccncc4)ncnc32)c1,inactive
5,Nc1ncnc2occ(-c3ccc(NC(=O)Nc4cccc(C(F)(F)F)c4)cc3)c12,inactive
6,CS(=O)(=O)CCNCc1nc(-c2ccc3ncnc(Nc4ccc(F)c(Cl)c4)c3c2)cs1,inactive
7,Nc1ncnc2occ(-c3ccc(NC(=O)Nc4cc(C(F)(F)F)cc(C(F)(F)F)c4)cc3)c12,inactive
8,COc1cc(C)c(N(C)C(=O)CN(C)C)cc1Nc1nc(Nc2cccc(F)c2C(N)=O)c2cc[nH]c2n1,inactive
9,Fc1ccc(Nc2nccc(-c3c(-c4ccc(C(F)(F)F)cc4)nn4ncccc34)n2)cc1F,inactive
10,CCS(=O)(=O)c1ccc(OC)c(Nc2ncc(-c3ccccc3Cl)o2)c1,inactive
11,NS(=O)(=O)c1ccc(Nc2cc(-c3ccc(O)c(F)c3)[nH]n2)cc1,inactive
12,CS(=O)(=O)CCNCc1ccc(-c2ccc3ncnc(Nc4ccc(OCc5ccccc5)c(C(F)(F)F)c4)c3c2)o1,inactive
13,CS(=O)(=O)CCNCc1ccc(-c2ccc3ncnc(Nc4ccc(OCc5cccc(C(F)(F)F)c5)cc4)c3c2)o1,inactive
14,CN(C)c1ccc2[nH]c(O)c(C=Nc3ccc(S(N)(=O)=O)cc3)c2c1,inactive
15,Fc1ccc(Oc2nccc(-c3c(-c4ccc(F)cc4)ncn3C3CCNCC3)n2)cc1,inactive
16,CCn1c(-c2nonc2N)nc2c(C#CCN)ncc(OCCCN)c21,inactive

# From PubChem BioAssay AID652016 (National Center for Advancing Translational Sciences (NCATS), 2013)
